Results taken from PubChem BioAssay (Tox21).
“And” between values parts separate entries of the source, which are not always exact repeats. Identical values can stand only once. Results filed as inconclusive are left out. Where a call stands in place of a potency, no number is given. Some compounds were tested as several samples or in several runs, with calls that do not always agree. The source made the active and inactive calls. Unless noted, calls follow the shape of the dose curve; as a rule, active = well fitted curve in the direction sought with a large enough effect in the repeat runs; inconclusive = weak or mixed curves; inactive = no such curve, though single readings can be large; an effect the other way counts as inactive or inconclusive.

Experiments:
[1] = target: Thyrotropin-releasing hormone receptor (Homo sapiens) (UniProt P34981); experiment: qHTS assay to identify small molecule agonists of the thyrotropin-releasing hormone receptor (TRHR) signaling pathway (AID 1346891; calls by dose curve;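 also: HEK293 cells expressing TRHR with calcium dye readout; series mostly up to about 58 µM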)
Procedure, shortened: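 Kinetic fluorescence (3 min, 1 s intervals) reported intracellular calcium after compound transfer onto TRHR-Hek293 cells pre-loaded with dye for 2 h at 37 °C.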

[2] = Human pregnane X receptor (PXR) small molecule agonists, qHTS cell viability counter screen (AID 1346977); also: nearly all actives have a fitted effect of over 50% in size
Procedure, shortened: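 HepG2 cells stably carrying the PXR-Luc reporter are cultured with 5% charcoal-stripped FBS and treated with compounds for 24hr. CellTiter-Fluor is added at 23hr and fluorescence is read after 1hr.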

[3] = Caspase-3/7 induction in HepG2 cells by small molecules, qHTS assay (AID 1346978); also: nearly all actives have a fitted effect of over 15% in size
Procedure, shortened: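 Caspase-3/7 induction was measured by Caspase-Glo 3/7 luminescence (30 min, room temperature) after a 17 hr compound exposure of wild-type HepG2 cells seeded at 2,000 per well and pre-incubated 5 hr.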

[4] = Caspase-3/7 induction in CHO-K1 cells by small molecules, qHTS cell viability counter screen (AID 1346979); also: nearly all actives have a fitted effect of over 35% in size
Procedure, shortened: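 Seeding: 1,500 CHO-K1 cells/well. Rest: 5hr, 37C. Treatment: compounds in DMSO, 16hr. Read: CellTiter-Fluor, 1hr, fluorescence.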

[5] = Caspase-3/7 induction in CHO-K1 cells by small molecules, qHTS assay (AID 1346980); also: nearly all actives have a fitted effect of over 15% in size
Procedure, shortened: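 Luminescent Caspase-Glo 3/7 read (30min, room temperature) quantified apoptosis induction. Cells were wild-type CHO-K1, treated with compound for 17hr at 37 C and 5% CO2.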

[6] = Caspase-3/7 induction in HepG2 cells by small molecules, qHTS cell viability counter screen (AID 1346981); also: series mostly up to about 92 µM; nearly all actives have a fitted effect of over 30% in size
Procedure, shortened: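 Wild-type HepG2 cells, 2,000/well, settled 5 hr at 37 C, 5% CO2 before compound addition. Viability read by CellTiter-Fluor fluorescence, reagent added after 16 hr compound exposure, then 1 hr at 37C, in the same wells as the caspase read.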

[7] = target: Nuclear receptor subfamily 1 group I member 2 (Homo sapiens) (UniProt O75469); experiment: Human pregnane X receptor (PXR) small molecule agonists, qHTS assay (AID 1346982); also: nearly all actives have a fitted effect of over 35% in size; also: potency is read from the fitted curve at half-maximal effect
Procedure, shortened: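 PXR-Luc HepG2 reporter cells (CYP3A4-driven luciferase) in 5% charcoal-stripped FBS medium, plated 5 h before compound addition, then treated 24 h at 37C. Luciferase read by ONE-Glo luminescence after 30 min at room temperature.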

[8] = target: Cytochrome P450 2D6 (Homo sapiens) (UniProt P10635); experiment: Cytochrome P450 Family 2 Subfamily D Member 6 (CYP2D6) small molecule antagonists: luciferase reporter qHTS assay (AID 1671196); also: nearly all actives have a fitted effect of over 50% in size; also: potency is read from the fitted curve at half-maximal effect
Procedure, shortened: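 Cell-free P450-Glo system: CYP2D6 with proluciferin substrate was pre-incubated with compound for 10 min, then reacted with NADPH regeneration for 1 h at room temperature. Luciferin product was detected after 20 min, and data were reported as relative luminescence units.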

[9] = target: Cytochrome P450 2C9 (Homo sapiens) (UniProt P11712); experiment: Cytochrome P450 Family 2 Subfamily C Member 9 (CYP2C9) small molecule antagonists: luciferase reporter qHTS assay (AID 1671198); also: nearly all actives have a fitted effect of over 50% in size; also: potency is read from the fitted curve at half-maximal effect
Procedure, shortened: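 Enzyme-substrate mix preincubated with compound 10 min at room temperature; reaction started with NADPH regeneration solution, 1 h 37C. Luminescent luciferin product read after 20 min detection reagent.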

[10] = target: Voltage-gated inwardly rectifying potassium channel KCNH2 (Homo sapiens) (UniProt Q12809); experiment: Human Ether-a-go-go-Related Gene (hERG) channel small molecule antagonists: fluorescence cell-based qHTS assay (AID 1671200);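 also: hERG-expressing U2OS cells given a thallium stimulus after FluxOR II dye loading; series mostly up to about 77 µM; nearly all actives have a fitted effect of over 50% in size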
Procedure, shortened: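 First, 1000 cells per well are seeded and cultured overnight at 37 C. Next, FluxOR II dye is loaded for 1 h at room temperature, protected from light. After 10 more minutes, stimulus is added and fluorescence is read.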

[11] = target: Cytochrome P450 3A4 (Homo sapiens) (UniProt P08684); experiment: Cytochrome P450 Family 3 Subfamily A Member 4 (CYP3A4) small molecule antagonists: luciferase reporter qHTS assay (AID 1671201); also: nearly all actives have a fitted effect of over 50% in size; also: potency is read from the fitted curve at half-maximal effect
Procedure, shortened: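 Enzyme and proluciferin substrate are mixed with test chemicals for 10 min, then NADPH regeneration system drives turnover for 1 h at room temperature. A detection reagent halts the reaction; luminescence after 20 min gives relative activity.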

[12] = target: Cytochrome P450 2C19 (Homo sapiens) (UniProt P33261); experiment: Cytochrome P450 Family 2 Subfamily C Member 19 (CYP2C19) small molecule antagonists: luciferase reporter qHTS assay (AID 1671197); also: nearly all actives have a fitted effect of over 65% in size; also: potency is read from the fitted curve at half-maximal effect
Procedure, shortened: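 Quantitative high-throughput screen of the Tox21 library using CYP2C19 with proluciferin substrate. Reaction: NADPH regeneration, 37C, 1 h, after 10 min compound preincubation at room temperature. Readout: luminescence.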

[13] = target: Cytochrome P450 1A2 (Homo sapiens) (UniProt P05177); experiment: Cytochrome P450 Family 1 Subfamily A Member 2 (CYP1A2) small molecule antagonists: luciferase reporter qHTS assay (AID 1671199); also: nearly all actives have a fitted effect of over 50% in size; also: potency is read from the fitted curve at half-maximal effect
Procedure, shortened: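 P450-Glo CYP1A2 enzyme–proluciferin substrate mix with compound 10 min at room temperature, then NADPH regeneration 1 h at room temperature. Luciferin detection reagent added, luminescence read after 20 min; furafylline positive control.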

Chain of Cytochrome P450 3A4 (Homo sapiens) (P08684 whole entry, looked up): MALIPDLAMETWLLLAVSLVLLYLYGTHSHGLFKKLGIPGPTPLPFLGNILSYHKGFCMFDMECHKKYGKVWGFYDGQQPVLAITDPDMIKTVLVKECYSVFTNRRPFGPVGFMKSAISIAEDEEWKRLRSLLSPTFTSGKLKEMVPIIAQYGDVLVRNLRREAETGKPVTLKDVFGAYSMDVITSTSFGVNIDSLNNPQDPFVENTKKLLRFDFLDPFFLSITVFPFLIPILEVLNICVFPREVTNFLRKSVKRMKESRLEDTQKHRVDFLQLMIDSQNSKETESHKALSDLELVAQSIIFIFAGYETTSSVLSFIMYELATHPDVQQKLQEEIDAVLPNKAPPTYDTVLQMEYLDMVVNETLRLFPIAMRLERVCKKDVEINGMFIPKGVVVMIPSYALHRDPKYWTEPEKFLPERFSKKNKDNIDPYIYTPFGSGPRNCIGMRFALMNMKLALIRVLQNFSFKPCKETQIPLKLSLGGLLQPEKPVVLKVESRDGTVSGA
Chain of Cytochrome P450 1A2 (Homo sapiens) (P05177 whole entry, looked up): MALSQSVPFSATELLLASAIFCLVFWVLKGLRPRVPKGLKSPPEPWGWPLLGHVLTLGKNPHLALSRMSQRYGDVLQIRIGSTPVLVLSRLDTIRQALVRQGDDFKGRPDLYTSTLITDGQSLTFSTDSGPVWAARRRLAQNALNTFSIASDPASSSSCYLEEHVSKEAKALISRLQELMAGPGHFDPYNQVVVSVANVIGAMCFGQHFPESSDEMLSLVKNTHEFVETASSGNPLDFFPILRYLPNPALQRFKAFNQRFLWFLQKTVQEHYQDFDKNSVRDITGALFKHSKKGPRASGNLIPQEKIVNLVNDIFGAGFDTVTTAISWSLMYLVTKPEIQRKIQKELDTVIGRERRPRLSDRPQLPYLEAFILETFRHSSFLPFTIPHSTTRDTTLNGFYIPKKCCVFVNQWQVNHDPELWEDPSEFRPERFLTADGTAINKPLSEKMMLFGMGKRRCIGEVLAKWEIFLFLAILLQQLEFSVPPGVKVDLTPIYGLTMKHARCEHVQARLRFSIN
Chain of Nuclear receptor subfamily 1 group I member 2 (Homo sapiens) (O75469 whole entry, looked up): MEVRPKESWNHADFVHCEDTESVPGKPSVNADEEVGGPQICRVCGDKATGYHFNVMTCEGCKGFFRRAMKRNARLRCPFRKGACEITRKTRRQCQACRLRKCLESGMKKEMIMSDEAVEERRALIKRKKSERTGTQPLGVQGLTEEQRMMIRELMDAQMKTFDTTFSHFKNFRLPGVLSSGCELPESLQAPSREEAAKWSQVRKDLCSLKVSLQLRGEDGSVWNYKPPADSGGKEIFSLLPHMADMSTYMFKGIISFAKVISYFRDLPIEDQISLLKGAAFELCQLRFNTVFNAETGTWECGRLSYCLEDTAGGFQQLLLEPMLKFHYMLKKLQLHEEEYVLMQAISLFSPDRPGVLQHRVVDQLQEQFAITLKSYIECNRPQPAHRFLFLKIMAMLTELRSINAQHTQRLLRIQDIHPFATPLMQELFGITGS
Chain of Cytochrome P450 2C9 (Homo sapiens) (P11712 whole entry, looked up): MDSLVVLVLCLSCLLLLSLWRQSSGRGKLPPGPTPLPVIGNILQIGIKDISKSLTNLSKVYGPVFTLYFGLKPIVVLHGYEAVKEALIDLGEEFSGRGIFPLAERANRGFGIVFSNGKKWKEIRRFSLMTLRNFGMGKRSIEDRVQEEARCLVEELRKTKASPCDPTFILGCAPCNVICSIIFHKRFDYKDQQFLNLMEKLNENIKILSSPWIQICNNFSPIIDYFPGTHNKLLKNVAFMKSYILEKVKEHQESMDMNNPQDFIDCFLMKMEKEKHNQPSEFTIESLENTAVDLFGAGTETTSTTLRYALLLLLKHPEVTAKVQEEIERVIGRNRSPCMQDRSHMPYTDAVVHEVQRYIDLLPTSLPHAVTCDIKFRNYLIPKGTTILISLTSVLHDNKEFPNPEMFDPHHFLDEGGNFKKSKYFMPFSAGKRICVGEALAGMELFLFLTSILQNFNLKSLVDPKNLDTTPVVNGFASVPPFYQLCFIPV
Chain of Voltage-gated inwardly rectifying potassium channel KCNH2 (Homo sapiens) (Q12809 whole entry, looked up): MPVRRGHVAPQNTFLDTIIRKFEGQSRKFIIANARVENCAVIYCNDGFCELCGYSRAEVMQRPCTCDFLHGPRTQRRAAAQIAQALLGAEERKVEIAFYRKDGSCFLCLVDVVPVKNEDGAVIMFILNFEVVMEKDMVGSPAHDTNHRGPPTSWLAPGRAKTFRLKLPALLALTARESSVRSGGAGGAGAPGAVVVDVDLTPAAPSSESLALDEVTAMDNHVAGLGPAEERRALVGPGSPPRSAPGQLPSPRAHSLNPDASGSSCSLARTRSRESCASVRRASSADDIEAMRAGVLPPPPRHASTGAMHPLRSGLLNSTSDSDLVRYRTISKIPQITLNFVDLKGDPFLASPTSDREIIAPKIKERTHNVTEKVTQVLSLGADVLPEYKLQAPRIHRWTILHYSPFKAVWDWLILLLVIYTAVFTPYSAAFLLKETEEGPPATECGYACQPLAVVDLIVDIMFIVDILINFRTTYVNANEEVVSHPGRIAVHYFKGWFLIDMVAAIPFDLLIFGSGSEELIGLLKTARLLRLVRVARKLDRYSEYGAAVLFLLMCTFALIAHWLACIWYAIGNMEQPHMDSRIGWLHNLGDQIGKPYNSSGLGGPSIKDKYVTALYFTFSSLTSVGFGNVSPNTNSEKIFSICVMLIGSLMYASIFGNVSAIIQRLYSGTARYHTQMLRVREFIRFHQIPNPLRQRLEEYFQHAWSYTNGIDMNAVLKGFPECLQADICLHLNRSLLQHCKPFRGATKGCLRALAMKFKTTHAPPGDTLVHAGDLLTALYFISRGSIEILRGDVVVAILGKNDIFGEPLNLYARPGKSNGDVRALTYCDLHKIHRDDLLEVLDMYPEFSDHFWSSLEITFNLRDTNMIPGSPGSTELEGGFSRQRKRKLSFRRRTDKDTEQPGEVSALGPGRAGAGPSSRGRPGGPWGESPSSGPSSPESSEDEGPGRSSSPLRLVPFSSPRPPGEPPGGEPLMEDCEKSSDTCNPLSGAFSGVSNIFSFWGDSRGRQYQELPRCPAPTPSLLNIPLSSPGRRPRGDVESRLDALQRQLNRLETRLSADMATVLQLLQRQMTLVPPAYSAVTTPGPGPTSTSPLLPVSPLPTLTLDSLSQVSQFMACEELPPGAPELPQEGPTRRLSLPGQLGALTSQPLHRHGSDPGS
Chain of Cytochrome P450 2C19 (Homo sapiens) (P33261 whole entry, looked up): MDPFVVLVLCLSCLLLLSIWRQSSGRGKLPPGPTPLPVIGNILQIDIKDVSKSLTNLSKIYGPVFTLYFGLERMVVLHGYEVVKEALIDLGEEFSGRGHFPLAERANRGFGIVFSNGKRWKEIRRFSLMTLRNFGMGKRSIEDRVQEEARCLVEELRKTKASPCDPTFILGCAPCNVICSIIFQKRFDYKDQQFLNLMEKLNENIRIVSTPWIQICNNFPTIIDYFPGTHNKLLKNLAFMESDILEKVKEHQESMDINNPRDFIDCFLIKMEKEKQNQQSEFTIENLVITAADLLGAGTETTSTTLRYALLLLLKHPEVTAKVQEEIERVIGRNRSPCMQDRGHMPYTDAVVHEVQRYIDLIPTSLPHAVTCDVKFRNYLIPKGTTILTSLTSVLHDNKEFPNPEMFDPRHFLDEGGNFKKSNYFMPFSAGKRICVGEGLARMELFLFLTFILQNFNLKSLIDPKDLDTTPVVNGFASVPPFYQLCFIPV
Chain of Thyrotropin-releasing hormone receptor (Homo sapiens) (P34981 whole entry, looked up): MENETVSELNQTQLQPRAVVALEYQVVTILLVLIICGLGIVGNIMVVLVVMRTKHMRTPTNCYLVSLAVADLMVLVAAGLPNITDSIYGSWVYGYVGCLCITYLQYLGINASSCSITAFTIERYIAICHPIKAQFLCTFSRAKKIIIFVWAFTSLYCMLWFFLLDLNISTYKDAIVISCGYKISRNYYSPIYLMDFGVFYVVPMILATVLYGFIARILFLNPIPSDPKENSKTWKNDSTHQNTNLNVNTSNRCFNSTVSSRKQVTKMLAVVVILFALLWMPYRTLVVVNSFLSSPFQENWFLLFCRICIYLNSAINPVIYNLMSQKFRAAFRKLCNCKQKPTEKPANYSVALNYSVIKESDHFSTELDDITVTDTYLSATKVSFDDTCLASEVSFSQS
Chain of Cytochrome P450 2D6 (Homo sapiens) (P10635 whole entry, looked up): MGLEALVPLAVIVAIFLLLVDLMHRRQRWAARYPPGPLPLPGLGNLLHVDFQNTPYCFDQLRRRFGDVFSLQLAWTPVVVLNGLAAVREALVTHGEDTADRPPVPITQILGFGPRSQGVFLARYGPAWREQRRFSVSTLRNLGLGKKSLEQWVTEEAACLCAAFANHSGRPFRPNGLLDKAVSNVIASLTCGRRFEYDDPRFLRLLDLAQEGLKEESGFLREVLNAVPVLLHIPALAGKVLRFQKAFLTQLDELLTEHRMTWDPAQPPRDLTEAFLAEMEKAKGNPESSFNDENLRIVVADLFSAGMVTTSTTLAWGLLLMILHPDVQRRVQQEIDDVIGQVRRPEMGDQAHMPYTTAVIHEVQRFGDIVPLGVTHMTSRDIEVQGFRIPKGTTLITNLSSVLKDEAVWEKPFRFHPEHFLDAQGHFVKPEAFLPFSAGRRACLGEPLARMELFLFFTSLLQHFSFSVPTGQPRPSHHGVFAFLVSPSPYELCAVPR

Compound | Potency [1] | Potency [2] | Potency [3] | Potency [4] | Potency [5] | Potency [6] | Potency [7] | Potency [8] | Potency [9] | Potency [10] | Potency [11] | Potency [12] | Potency [13]
CC(CCC(=O)O)C(=O)O (stereo unspecified) | inactive | inactive | inactive | inactive | inactive | inactive | inactive | 63.4 µM (active) | inactive | inactive | inactive |  | 
c1ccc2c(c1)CCc1ccccc1N2 | inactive | inactive | inactive | inactive | inactive | inactive | 61.4 µM (active) and inactive | inactive | 40.1 µM (active) and 13.8 µM (active) | inactive | inactive | 8 µM (active) and 8.71 µM (active) | 7.13 µM (active) and 5.49 µM (active)
O=C(OC(=O)c1ccccc1)c1ccccc1 | inactive | inactive | inactive | inactive | inactive | inactive | inactive | inactive | inactive | inactive | inactive | inactive | 
Cc1ccco1 | inactive | inactive | inactive | inactive | inactive | inactive | inactive | 34.8 µM (active) | inactive | inactive | inactive | inactive | 
CC(C)=CC(=O)C=C(C)C | inactive | inactive | inactive | inactive | inactive | inactive | inactive | inactive |  | inactive | inactive | 39.7 µM (active) | 28.1 µM (active)
CCCCCCC(C)(C)C(=O)O | inactive | inactive | inactive | inactive | inactive | inactive | 48.6 µM (active) | inactive | 31.7 µM (active) | inactive | inactive | 71 µM (active) | 
C=C(C)CCCC(C)CCO (stereo unspecified) | inactive | inactive | inactive | inactive | inactive | inactive | 54.5 µM (active) | inactive | 39.9 µM (active) | inactive |  | 39.9 µM (active) | 
C=C1C[C@@]23CC[C@H]4[C@@](C)(CCC[C@@]4(C)C(=O)O[C@@H]4O[C@H](CO)[C@@H](O)[C@H](O)[C@H]4O)[C@@H]2CC[C@]1(O[C@@H]1O[C@H](CO)[C@@H](O)[C@H](O[C@@H]2O[C@H](CO)[C@@H](O)[C@H](O)[C@H]2O)[C@H]1O[C@@H]1O[C@H](CO)[C@@H](O)[C@H](O)[C@H]1O)C3 | inactive | inactive | inactive | inactive | inactive | inactive | inactive | inactive |  | inactive | inactive | inactive | inactive
CCC=CC#N | inactive | inactive | inactive | inactive | inactive | inactive | 47.1 µM (active) | inactive | inactive | inactive | inactive |  | 
CCOC(=O)c1ccc(OCCN2C[C@H](O)[C@@H](O)[C@H](O)[C@H]2CO)cc1 | inactive | inactive | inactive | inactive | inactive | inactive | inactive | inactive | inactive | inactive | inactive | inactive | 
C(=C\c1ccccc1)/c1ccccc1 | inactive | inactive | inactive | inactive | inactive | inactive | inactive | inactive |  | inactive |  | 44.4 µM (active) | 4.99 µM (active)
Brc1cc(Br)c(Oc2cc(Br)c(Br)cc2Br)cc1Br | inactive | inactive | inactive | inactive | inactive | inactive | 29.9 µM (active) | inactive |  | inactive | inactive | 13.8 µM (active) | inactive
CC(C)=CCC/C(C)=C/CC/C(C)=C/CCC(=O)OC/C=C(\C)CCC=C(C)C | inactive | inactive | inactive | inactive | inactive | inactive | inactive | inactive | inactive | inactive | inactive | inactive | inactive
CC(=O)[C@H]1[C@H](C#N)C[C@H]2[C@@H]3CC=C4C[C@@H](O)CC[C@]4(C)[C@H]3CC[C@@]21C | inactive | inactive | inactive | inactive | inactive | inactive | 33.1 µM (active) | inactive |  | inactive | inactive | inactive | inactive
C=CC(C)(CCC=C(C)C)OC(=O)CC(C)C (stereo unspecified) | inactive | inactive | inactive | inactive | inactive | inactive | inactive | inactive | 35.6 µM (active) | inactive | 35.6 µM (active) | 35.6 µM (active) | 
N#CCc1ccc(Cl)cc1Cl | inactive | inactive | inactive | inactive | inactive | inactive | inactive | inactive | inactive | inactive | inactive | 79.6 µM (active) | 22.4 µM (active)
CCc1ccccc1 | inactive | inactive | inactive | inactive | inactive | inactive | inactive | inactive |  | inactive | inactive | inactive | 
C1COC1 | inactive | inactive | inactive | inactive | inactive | inactive | inactive | inactive | inactive | inactive | inactive | inactive | inactive
Cc1ccc(C(C)(C)O)cc1 | inactive | inactive | inactive | inactive | inactive | inactive | inactive | inactive | inactive | inactive |  | inactive | 
